Laboratory results taken from PubChem BioAssay (EPA / NIEHS).
Results filed as inconclusive are left out. Activity calls are given as the source filed them. Rule for the calls, unless noted: active = hit-call score of the fitted dose curve at least 0.9, where 1 is the maximum; inconclusive = response in the unintended direction; inactive = score below 0.9.

Key:
[1] = molecular target: human Caspase 5 (CASP5), CASP5 (gene 838) (UniProt P51878); test: NVS_ENZ_hCASP5: NovaScreen (NVS) Enzymatic Assay for human Caspase 5 (CASP5) (AID 2283137)
Chain of human Caspase 5 (CASP5), CASP5 (gene 838) (P51878 whole entry, looked up): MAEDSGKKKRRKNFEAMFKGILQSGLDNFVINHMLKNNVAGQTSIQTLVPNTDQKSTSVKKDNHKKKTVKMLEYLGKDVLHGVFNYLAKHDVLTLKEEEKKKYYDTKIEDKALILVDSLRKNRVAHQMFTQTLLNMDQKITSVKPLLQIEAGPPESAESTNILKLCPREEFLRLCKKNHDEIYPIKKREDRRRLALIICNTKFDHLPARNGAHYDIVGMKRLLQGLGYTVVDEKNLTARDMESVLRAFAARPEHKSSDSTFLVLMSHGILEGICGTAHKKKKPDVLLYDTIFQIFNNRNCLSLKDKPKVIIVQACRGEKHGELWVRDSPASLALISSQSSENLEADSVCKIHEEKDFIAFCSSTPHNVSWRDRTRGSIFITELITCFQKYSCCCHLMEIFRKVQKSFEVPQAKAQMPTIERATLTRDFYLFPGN
Procedure, shortened: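 Loss of fluorescent signal versus DMSO scored for E. coli-derived human CASP5 cleaving a fluorescent substrate, 2 h post-dosing; compounds first tested at 25 uM in duplicate, hits rerun in concentration series with 50 uM top concentration.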

[2] = molecular target: human Dopamine Transporter (DAT), SLC6A3 (gene 6531) (UniProt Q01959); test: NVS_TR_hDAT: NovaScreen (NVS) Transporter Assay for human Dopamine Transporter (DAT) (AID 2283374);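 note: activity means loss of bound radioligand signal relative to DMSO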
Chain of human Dopamine Transporter (DAT), SLC6A3 (gene 6531) (Q01959 whole entry, looked up): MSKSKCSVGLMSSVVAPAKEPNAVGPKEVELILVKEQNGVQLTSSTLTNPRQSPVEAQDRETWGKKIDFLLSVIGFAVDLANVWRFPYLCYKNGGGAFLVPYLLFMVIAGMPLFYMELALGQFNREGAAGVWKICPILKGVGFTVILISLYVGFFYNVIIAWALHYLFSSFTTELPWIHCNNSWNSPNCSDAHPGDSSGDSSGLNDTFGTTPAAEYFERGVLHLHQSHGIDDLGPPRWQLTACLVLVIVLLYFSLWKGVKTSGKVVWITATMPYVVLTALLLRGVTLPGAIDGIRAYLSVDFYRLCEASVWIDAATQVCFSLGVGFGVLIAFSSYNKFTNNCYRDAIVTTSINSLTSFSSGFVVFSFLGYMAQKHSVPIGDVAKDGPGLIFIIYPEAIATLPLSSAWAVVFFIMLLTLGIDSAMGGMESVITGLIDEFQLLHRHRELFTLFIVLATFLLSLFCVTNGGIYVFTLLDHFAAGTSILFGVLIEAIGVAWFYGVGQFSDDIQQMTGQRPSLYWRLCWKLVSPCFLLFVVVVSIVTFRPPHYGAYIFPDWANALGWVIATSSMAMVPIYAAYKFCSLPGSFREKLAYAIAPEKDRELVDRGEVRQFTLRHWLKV
Procedure, shortened: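 Duplicate single-point screening at 25 uM preceded concentration-series follow-up of actives. Binding was measured by competitive displacement of a radioligand from DAT protein, filter-counted by scintillation 1 h after dosing. Decrease relative to DMSO taken as activity.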

[3] = molecular target: Androgen Receptor/SRC-1 Co-activator, AR (gene 367) (UniProt P10275); test: OT_AR_ARSRC1_0480: Odyssey Thera (OT) 8-hour HEK293T Protein-Complementation Assay for Androgen Receptor/SRC-1 Co-activator (AID 2283354);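 note: hits raise the complementation signal above DMSO so AC50 marks enhancers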
Chain of Androgen Receptor/SRC-1 Co-activator, AR (gene 367) (P10275 whole entry, looked up): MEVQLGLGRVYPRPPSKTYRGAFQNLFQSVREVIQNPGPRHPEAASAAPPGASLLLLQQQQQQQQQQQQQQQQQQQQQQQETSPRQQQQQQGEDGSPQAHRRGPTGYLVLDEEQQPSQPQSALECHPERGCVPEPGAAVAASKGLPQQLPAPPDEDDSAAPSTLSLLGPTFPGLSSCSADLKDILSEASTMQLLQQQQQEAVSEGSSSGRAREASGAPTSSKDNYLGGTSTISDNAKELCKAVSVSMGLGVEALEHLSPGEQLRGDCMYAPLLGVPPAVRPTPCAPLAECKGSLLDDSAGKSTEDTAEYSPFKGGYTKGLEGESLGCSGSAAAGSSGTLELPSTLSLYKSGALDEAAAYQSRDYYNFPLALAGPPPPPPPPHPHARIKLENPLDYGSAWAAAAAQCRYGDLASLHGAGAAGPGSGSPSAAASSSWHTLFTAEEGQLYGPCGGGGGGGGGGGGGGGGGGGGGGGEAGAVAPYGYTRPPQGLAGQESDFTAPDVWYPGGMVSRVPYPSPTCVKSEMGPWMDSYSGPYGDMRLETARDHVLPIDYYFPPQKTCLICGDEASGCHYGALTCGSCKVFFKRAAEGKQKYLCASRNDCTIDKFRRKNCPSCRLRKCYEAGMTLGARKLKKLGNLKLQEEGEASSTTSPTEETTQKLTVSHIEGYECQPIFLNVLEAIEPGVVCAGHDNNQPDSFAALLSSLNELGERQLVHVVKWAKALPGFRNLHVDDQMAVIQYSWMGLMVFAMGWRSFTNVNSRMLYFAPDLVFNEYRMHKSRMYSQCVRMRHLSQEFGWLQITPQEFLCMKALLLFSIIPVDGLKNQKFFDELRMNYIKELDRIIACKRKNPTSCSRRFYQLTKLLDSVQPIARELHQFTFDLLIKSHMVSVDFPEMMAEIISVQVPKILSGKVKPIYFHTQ
Procedure, shortened: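 Reconstituted split-Venus YFP signal from AR–SRC-1 interaction, read by imaging 8 h post-dose in stable HEK293T lines. The 488 nm nucleus-to-cytoplasm ratio (≥400 cells/image) was fitted upward against DMSO.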

[4] = molecular target: Agonist Androgen Response Element (ARE), AR (gene 367) (UniProt P10275); test: OT_AR_ARELUC_AG_1440: Odyssey Thera (OT) 24-hour CHO-K1 Luciferase Assay for Agonist Androgen Response Element (ARE) (AID 2283379)
Chain of Agonist Androgen Response Element (ARE), AR (gene 367) (P10275 whole entry, looked up): as above
Procedure, shortened: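 Readout: luciferase bioluminescence from CHO-K1 ARE-luc cells, measured 24 h post-dosing; agonism = increased mean luminescence vs DMSO controls, fitted in positive direction.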

[5] = molecular target: Ratio of Nucleoli Translocation and Cytoplasm, AR (gene 367) (UniProt P10275); test: UPITT_HCI_U2OS_AR_TIF2_Nucleoli_Cytoplasm_Ratio_Antagonist: University of Pittsburgh U2OS Androgen Receptor-Transcriptional Intermediary Factor 2 (AR-TIF2) Antagonism High Content Imaging Assay for Ratio of Nucleoli Translocation and Cytoplasm (AID 2283999);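 note: antagonists lower the DHT-driven ratio of nucleolar to cytoplasmic red signal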
Chain of Ratio of Nucleoli Translocation and Cytoplasm, AR (gene 367) (P10275 whole entry, looked up): as above
Procedure, shortened: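 High-content imaging of red fluorescence ratio, nucleoli versus cytoplasm, in U2OS expressing AR-RFP and TIF2-GFP, fitted relative to DHT. Compounds tested once at 20 uM final, then 0.195 to 50 uM final in serial dilution.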

[6] = molecular target: Ratio of Nucleoli Translocation and Cytoplasm, AR (gene 367) (UniProt P10275); test: UPITT_HCI_U2OS_AR_TIF2_Nucleoli_Cytoplasm_Ratio_Agonist: University of Pittsburgh U2OS Androgen Receptor-Transcriptional Intermediary Factor 2 (AR-TIF2) Agonism High Content Imaging Assay for Ratio of Nucleoli Translocation and Cytoplasm (AID 2284000);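 note: hits raise the red nucleolar to cytoplasm ratio above vehicle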
Procedure, shortened: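 Compounds tested at 20 uM final in primary screen (0.2% DMSO) and 0.195-50 uM final in dose-response (0.5% DMSO). Imaging of human U2OS cells bearing RFP-AR and GFP-TIF2; endpoint is nucleoli/cytoplasm red signal ratio, positive direction relative to DMSO.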

AR (gene 367) = AR (gene 367) (UniProt P10275); test: ACEA_AR_antagonist_80hr: ACEA Biosciences xCELLigence Real-Time Cell Analysis on Androgen Receptor Antagonism for Proliferation (AID 2283787);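 note: 22Rv1 human prostate cancer cells with growth followed by electrical impedance; hits lower the impedance growth signal relative to DMSO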
Chain of AR (gene 367) (P10275 whole entry, looked up): as above
Procedure, shortened: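 Impedance-based real-time growth of 22Rv1 prostate cells, read 80 h after dosing. Eight concentrations, 1:4 series, top 100 uM final (0.5% DMSO), n = 2; signal decrease scored against DMSO.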

[7] = molecular target: Bile acid receptor (Homo sapiens) (UniProt Q96RI1); test: ATG_FXR_TRANS: Attagene TRANS-FACTORIAL HepG2 Assay for Farnesoid X Receptor (FXR) (AID 2282979); conditions: HepG2 Attagene TRANS FXR-GAL4 reporter transcription;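 note: hits raise reporter mRNA above DMSO so AC50 marks FXR activation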
Chain of Bile acid receptor (Homo sapiens) (Q96RI1 whole entry, looked up, the tested form may be a part): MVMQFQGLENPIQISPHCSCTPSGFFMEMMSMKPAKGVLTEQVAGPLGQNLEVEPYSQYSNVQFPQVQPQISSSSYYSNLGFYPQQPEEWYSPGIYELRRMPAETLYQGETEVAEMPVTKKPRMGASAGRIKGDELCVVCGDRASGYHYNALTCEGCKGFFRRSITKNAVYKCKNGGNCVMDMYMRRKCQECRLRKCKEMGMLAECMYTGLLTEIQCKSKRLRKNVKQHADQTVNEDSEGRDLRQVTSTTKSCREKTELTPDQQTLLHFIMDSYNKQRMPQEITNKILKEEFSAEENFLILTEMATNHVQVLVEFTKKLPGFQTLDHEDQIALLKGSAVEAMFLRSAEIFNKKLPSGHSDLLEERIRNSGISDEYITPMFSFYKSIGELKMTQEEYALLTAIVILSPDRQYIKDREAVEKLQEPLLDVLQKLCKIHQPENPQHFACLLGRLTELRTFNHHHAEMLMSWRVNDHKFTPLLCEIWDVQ
Procedure, shortened: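 Transient transfection of HepG2 with multiplexed GAL4-UAS reporter units; exogenous FXR-GAL4 chimera. Dose 24 h → TriZol RNA → oligo(dT) RT → PCR, 6-FAM primer extension, HpaI cut → CE. Gain vs DMSO.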

[8] = molecular target: bovine Estrogen Receptor (ER), ESR1 (gene 407238) (UniProt P49884); test: NVS_NR_bER: NovaScreen (NVS) Nuclear Receptor Binding Assay for bovine Estrogen Receptor (ER) (AID 2283345);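 note: actives lower the bound radioligand count which means they displace the ER ligand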
Chain of bovine Estrogen Receptor (ER), ESR1 (gene 407238) (P49884 whole entry, looked up): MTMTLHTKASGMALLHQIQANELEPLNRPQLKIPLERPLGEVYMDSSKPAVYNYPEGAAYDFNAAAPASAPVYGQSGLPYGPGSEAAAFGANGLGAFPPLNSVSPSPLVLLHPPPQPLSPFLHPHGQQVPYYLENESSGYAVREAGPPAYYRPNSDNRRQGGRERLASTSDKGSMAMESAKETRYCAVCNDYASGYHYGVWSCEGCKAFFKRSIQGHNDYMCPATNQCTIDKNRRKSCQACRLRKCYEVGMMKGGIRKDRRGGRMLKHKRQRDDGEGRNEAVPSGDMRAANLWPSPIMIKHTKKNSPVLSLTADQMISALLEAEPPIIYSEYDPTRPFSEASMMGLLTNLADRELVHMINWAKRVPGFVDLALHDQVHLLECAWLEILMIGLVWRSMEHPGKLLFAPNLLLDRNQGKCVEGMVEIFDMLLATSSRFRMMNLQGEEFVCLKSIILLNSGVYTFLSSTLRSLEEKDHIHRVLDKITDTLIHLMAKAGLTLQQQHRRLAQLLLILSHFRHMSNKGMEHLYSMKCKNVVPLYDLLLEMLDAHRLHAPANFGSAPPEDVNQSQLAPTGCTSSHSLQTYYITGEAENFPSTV
Procedure, shortened: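 Bovine uterine membranes; tritiated or iodinated radioligand; competitive displacement; 18 h; scintillation read; DMSO negative control; 25 uM duplicates, then concentration series for actives.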

[9] = CEETOX_H295R_OHPREG: CeeTox H295R High-throughput Steroidogenesis Assay for OH-Pregnenolone (OHPREG) (AID 2283434; active = hit-call score of the fitted dose curve at least 0.9, where 1 is the maximum; inactive = score below 0.9); conditions: actives raise or lower the signal
Procedure, shortened: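 Secreted 17alpha-hydroxypregnenolone measured by HPLC-MS/MS after liquid-liquid extraction. Human adrenal H295R cells received 48 h forskolin (10 uM) stimulation before 48 h chemical exposure at 0.1% final DMSO; MTT viability in same wells; bidirectional fit against DMSO.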

[10] = CEETOX_H295R_OHPROG: CeeTox H295R High-throughput Steroidogenesis Assay for OH-Progesterone (OHPROG) (AID 2283435; active = hit-call score of the fitted dose curve at least 0.9, where 1 is the maximum; inactive = score below 0.9;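 note: 17alpha-hydroxyprogesterone secreted into medium measured by HPLC-MS/MS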); conditions: actives raise or lower the signal
Procedure, shortened: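 Medium steroid levels read by LC-MS/MS after 48 h chemical treatment (0.1% DMSO) of human adrenal H295R cells that had been forskolin-primed (10 uM, 48 h). Gain or loss fitted against DMSO; MTT cytotoxicity checked per well.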

TTR (gene 7276) = test: CCTE_GLTED_hTTR_0.125uM: CCTE's human Transthyretin (hTTR) Inhibition Assay, with 0.125uM TTR, Great Lakes Toxicology and Ecology Division (GLTED) Lab (AID 2284431; active = hit-call score of the fitted dose curve at least 0.9, where 1 is the maximum; inactive = score below 0.9;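 note: hits lower the fluorescence signal relative to DMSO baseline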)
Procedure, shortened: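 Fluorescence (380 ex, 475 em) reported the ANSA probe remaining bound to 0.125uM human transthyretin. Chemicals were incubated with the protein for 2 hours; activity was scored as loss of signal against DMSO negative control.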

[11] = molecular target: human Peroxisome Proliferator-activated Receptor alpha (PPARa), PPARA (gene 5465) (UniProt Q07869); test: NVS_NR_hPPARa: NovaScreen (NVS) Nuclear Receptor Binding Assay for human Peroxisome Proliferator-activated Receptor alpha (PPARa) (AID 2283359);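 note: activity means loss of TR-FRET signal versus DMSO baseline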
Chain of human Peroxisome Proliferator-activated Receptor alpha (PPARa), PPARA (gene 5465) (Q07869 whole entry, looked up): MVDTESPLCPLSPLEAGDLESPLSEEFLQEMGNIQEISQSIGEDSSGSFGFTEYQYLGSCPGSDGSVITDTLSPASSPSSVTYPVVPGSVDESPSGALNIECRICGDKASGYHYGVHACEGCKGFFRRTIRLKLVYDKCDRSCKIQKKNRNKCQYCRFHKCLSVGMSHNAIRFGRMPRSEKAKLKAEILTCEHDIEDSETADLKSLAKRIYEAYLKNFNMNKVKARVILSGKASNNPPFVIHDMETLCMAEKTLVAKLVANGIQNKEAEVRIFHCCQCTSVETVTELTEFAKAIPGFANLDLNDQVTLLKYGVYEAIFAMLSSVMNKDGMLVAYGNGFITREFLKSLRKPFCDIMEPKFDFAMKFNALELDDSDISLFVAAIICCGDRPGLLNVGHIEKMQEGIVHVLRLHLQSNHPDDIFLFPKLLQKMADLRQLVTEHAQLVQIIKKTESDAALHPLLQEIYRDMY
Procedure, shortened: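 Loss of TR-FRET binding signal relative to DMSO was measured 1 h after chemical addition to extracted receptor protein. Chemicals were first tested in duplicate at 25 uM, and actives were followed up in concentration series.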

Question: For `CC1OC(C)OC(C)O1` (configuration not stated), which outcome [1] is on record?
Answer: inactive

Question: For `C[C@]12CC[C@H](O)C[C@H]1CC[C@@H]1[C@@H]2C[C@@H](O)[C@]2(C)[C@@H](C3=CC(=O)OC3)CC[C@]12O`, which AC50 [2] is on record?
Answer: 40.9 µM (active)

Question: Which results are given for `Cc1ccc(C)c2ccccc12`?
Answer: outcome [3]: inactive; outcome [4]: inactive; outcome [5]: inactive; outcome [6]: inactive

Question: For `C=COCCCl`, which outcome [5] is on record?
Answer: inactive

Question: What about the outcome [6] of the same molecule?
Answer: inactive

Question: Which results are given for `c1ccc2c(c1)CCCC2`?
Answer: outcome [3]: inactive; outcome [4]: inactive; outcome (AR (gene 367)): inactive; outcome [6]: inactive

Question: With `Oc1ccc(C2(c3ccc(O)cc3)c3ccccc3-c3ccccc32)cc1` as the molecule, how does the outcome [7] read?
Answer: inactive

Question: And the outcome [8]?
Answer: inactive

Question: Which outcome [9] does the source give for `Nc1ccc(Cl)c(Cl)c1` here?
Answer: inactive

Question: And the AC50 [10]?
Answer: 33.3 µM (active)

Question: And the AC50 (TTR (gene 7276))?
Answer: 18.3 µM (active)

Question: Which results are given for `COc1cc(OC)nc(Oc2cccc(Oc3nc(OC)cc(OC)n3)c2C(=O)O)n1`?
Answer: outcome [3]: inactive; outcome [11]: inactive; outcome [4]: inactive; outcome (AR (gene 367)): inactive; outcome [5]: inactive
